About 83,000 compounds went through this panel and 20% of them were active in at least one assay; those are over-represented in the sample as a whole.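 96-well plates, one dose, 48 hours. Percent growth reported; active if below 10.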 The source made the active and inactive calls.
Assays:
Test in all cases: NCI-60 one-dose screen, 48 h (100 = growth as untreated, 0 = no growth, -100 = all killed)
HT29 colon = details: 10 µM unless noted
SNB-75 CNS = details: 10 µM
SNB-19 CNS = details: 10 µM unless noted
U251 CNS = details: 10 µM unless noted
PC-3 prostate = details: 10 µM unless noted
SK-MEL-5 melanoma = details: 10 µM unless noted
UACC-62 melanoma = details: 10 µM unless noted
LOX IMVI melanoma = details: 10 µM unless noted
SK-MEL-28 melanoma = details: 10 µM unless noted
SK-MEL-2 melanoma = details: 10 µM unless noted
SN12C renal = details: 10 µM unless noted
UO-31 renal = details: 10 µM unless noted
TK-10 renal = details: 10 µM unless noted
CAKI-1 renal = details: 10 µM unless noted
A498 renal = details: 10 µM unless noted
CCRF-CEM leukemia = details: 10 µM unless noted
MOLT-4 leukemia = details: 10 µM unless noted
EKVX NSCLC = details: 10 µM unless noted
ACHN renal = details: 10 µM unless noted
HCT-15 colon = details: 10 µM unless noted

Measured: growth

COc1ccc(-c2cnnn2-c2nonc2-n2cccc2)cc1OC
inactive: HT29 colon 12.3% | SNB-75 CNS 51.3% | SNB-19 CNS 84.2% | U251 CNS 56.8% | PC-3 prostate 61.2% | SK-MEL-5 melanoma 55.6% | UACC-62 melanoma 54.1% | LOX IMVI melanoma 44.2% | SK-MEL-28 melanoma 67.8% | SK-MEL-2 melanoma 38% | SN12C renal 68.5% | UO-31 renal 72.2% | TK-10 renal 69.6% | CAKI-1 renal 42.9% | A498 renal 56.3% | CCRF-CEM leukemia 54.7% | MOLT-4 leukemia 18.1%

CC(C)CC1NC(C)(C)CO1 (configuration not stated)
inactive: HT29 colon 97.5% | SNB-19 CNS 115% | U251 CNS 109% | PC-3 prostate 94.4% | SK-MEL-5 melanoma 104% | UACC-62 melanoma 106% | LOX IMVI melanoma 97.2% | SK-MEL-28 melanoma 111% | SK-MEL-2 melanoma 113% | EKVX NSCLC 123% | SN12C renal 112% | UO-31 renal 90.2% | TK-10 renal 96.4% | ACHN renal 113% | CAKI-1 renal 92.5% | CCRF-CEM leukemia 102% | MOLT-4 leukemia 124%

O=C(Nc1ccncc1)C(=O)c1cn(S(=O)(=O)c2ccc(Br)cc2)c2ccccc12
inactive: HCT-15 colon 31% | SNB-19 CNS 64.6% | U251 CNS 42.7% | PC-3 prostate 68.4% | UACC-62 melanoma 38.3% | LOX IMVI melanoma 41.6% | SK-MEL-28 melanoma 60.6% | EKVX NSCLC 44.5% | SN12C renal 46.3% | TK-10 renal 98.2% | ACHN renal 58% | CAKI-1 renal 40.6% | A498 renal 47.3% | MOLT-4 leukemia 44.3%

COc1cccc(/C=C2\Oc3cc(OCCCN4CCCC4)ccc3C2=O)c1
inactive: HCT-15 colon 19.3% | SNB-19 CNS 87.9% | U251 CNS 75.6% | PC-3 prostate 69% | UACC-62 melanoma 96.7% | SK-MEL-28 melanoma 100% | SK-MEL-2 melanoma 107% | EKVX NSCLC 85.3% | SN12C renal 85.2% | UO-31 renal 58.2% | TK-10 renal 93.3% | ACHN renal 93% | CAKI-1 renal 85.5% | MOLT-4 leukemia 59.5%
active: CCRF-CEM leukemia 1.85%

CCOC(=O)NNC(=S)Nc1ccccc1
inactive: HT29 colon 105% | SNB-75 CNS 95.2% | SNB-19 CNS 97.9% | U251 CNS 101% | PC-3 prostate 100% | SK-MEL-5 melanoma 100% | UACC-62 melanoma 95.5% | LOX IMVI melanoma 100% | SK-MEL-28 melanoma 106% | SK-MEL-2 melanoma 116% | SN12C renal 99% | UO-31 renal 89.4% | TK-10 renal 111% | ACHN renal 105% | CAKI-1 renal 92.3% | A498 renal 95.1% | CCRF-CEM leukemia 106% | MOLT-4 leukemia 106%

CC1(C)C(=O)/C(=C\c2ccc(C(F)(F)F)cc2)C[C@]2(C)[C@H]3CC[C@@H]4[C@H]5[C@H](C(=O)/C=C/c6ccc(C(F)(F)F)cc6)CC[C@]5(CO)CC[C@@]4(C)[C@]3(C)CC[C@@H]12
inactive: HT29 colon 104% | SNB-75 CNS 83.7% | SNB-19 CNS 92.6% | U251 CNS 92.8% | PC-3 prostate 84% | SK-MEL-5 melanoma 94.1% | UACC-62 melanoma 84.3% | SK-MEL-28 melanoma 110% | SK-MEL-2 melanoma 105% | SN12C renal 91.8% | UO-31 renal 66.6% | TK-10 renal 126% | ACHN renal 91.9% | CAKI-1 renal 56.2% | A498 renal 93.7% | CCRF-CEM leukemia 90.5% | MOLT-4 leukemia 82.5%

COc1ccc(OC)c(/C=C2\Oc3cc(OCCCN4CCCC4)ccc3C2=O)c1
inactive: HCT-15 colon 20% | SNB-19 CNS 82.1% | U251 CNS 74.2% | PC-3 prostate 82.9% | UACC-62 melanoma 95.9% | LOX IMVI melanoma 12% | SK-MEL-28 melanoma 87.4% | SK-MEL-2 melanoma 104% | EKVX NSCLC 80.4% | SN12C renal 76.2% | UO-31 renal 56.7% | TK-10 renal 99.8% | ACHN renal 78.2% | CAKI-1 renal 82% | CCRF-CEM leukemia 50.8% | MOLT-4 leukemia 54.8%

N#Cc1ccc(N2Cc3ccccc3OC3=C2C(=O)c2c(O)ccc(O)c2C3=O)cc1
inactive: SNB-75 CNS 76% | SNB-19 CNS 27.6% | U251 CNS 10.2% | SK-MEL-5 melanoma 59.9% | A498 renal 93.4%
active: HT29 colon -62.4% | PC-3 prostate -25.6% | UACC-62 melanoma -26.3% | LOX IMVI melanoma -49.7% | SK-MEL-28 melanoma -32.2% | SK-MEL-2 melanoma -24% | SN12C renal -32.9% | UO-31 renal -80.5% | TK-10 renal -84.4% | ACHN renal -59.9% | CAKI-1 renal 2.96% | CCRF-CEM leukemia -8.98%

COc1ccc(-c2nc3sccn3c2/C=C/C(=O)c2cc(F)cc(F)c2)cc1
inactive: HT29 colon 65.2% | SNB-75 CNS 42.3% | SNB-19 CNS 67.8% | U251 CNS 45.4% | PC-3 prostate 62.3% | SK-MEL-5 melanoma 80.9% | UACC-62 melanoma 54.4% | LOX IMVI melanoma 50.1% | SK-MEL-28 melanoma 93% | SK-MEL-2 melanoma 74.7% | EKVX NSCLC 88% | SN12C renal 92.1% | UO-31 renal 60.5% | TK-10 renal 164% | ACHN renal 65.4% | CAKI-1 renal 57.1% | A498 renal 57.6% | CCRF-CEM leukemia 19.4%
active: MOLT-4 leukemia 5.45%

Cc1cccc(/C=N/Nc2cc(C)c3cccc(C)c3n2)n1
inactive: HT29 colon 84.9% | SNB-75 CNS 119% | SNB-19 CNS 92.7% | U251 CNS 78.6% | PC-3 prostate 51.6% | SK-MEL-5 melanoma 66.2% | UACC-62 melanoma 87.1% | SK-MEL-28 melanoma 94.8% | SN12C renal 94.6% | UO-31 renal 76.5% | TK-10 renal 111% | ACHN renal 92.1% | CAKI-1 renal 98.3% | A498 renal 97.7% | CCRF-CEM leukemia 74% | MOLT-4 leukemia 67.9%

CC(C)NCCCNC1=C(Cl)C(=O)c2ccccc2C1=O
active: MOLT-4 leukemia -45.8%
inactive: HT29 colon 83.1% | SNB-75 CNS 79.4% | SNB-19 CNS 106% | U251 CNS 52.9% | PC-3 prostate 57.5% | SK-MEL-5 melanoma 44.3% | UACC-62 melanoma 92.7% | LOX IMVI melanoma 25.9% | SK-MEL-28 melanoma 112% | SK-MEL-2 melanoma 125% | EKVX NSCLC 80.4% | SN12C renal 91.7% | UO-31 renal 81.9% | TK-10 renal 114% | ACHN renal 81.1% | CAKI-1 renal 66.7% | A498 renal 88.1% | CCRF-CEM leukemia 76.6%

CCOC(=O)c1ccc2c(c1)c1c(C)c3cccnc3c(C)c1n2C
inactive: SNB-75 CNS 68% | SNB-19 CNS 56.4% | U251 CNS 48.1% | PC-3 prostate 58.3% | SK-MEL-5 melanoma 69.9% | UACC-62 melanoma 49.2% | LOX IMVI melanoma 22.9% | SK-MEL-28 melanoma 85.3% | SK-MEL-2 melanoma 96% | SN12C renal 33.8% | UO-31 renal 32% | TK-10 renal 87.8% | ACHN renal 29.8% | CAKI-1 renal 30.9% | A498 renal 83.4% | CCRF-CEM leukemia 47.9% | MOLT-4 leukemia 21.4%

Reference: PubChem BioAssay (NCI)
